# Experimental data from PubChem BioAssay.
# Calls of active or inactive are those of the source. Unless noted, no rule for the calls is given here.
# How the values were obtained:
# [1] = resazurin metabolic signal in HepG2 cells – cell-based, resazurin fluorescence, 24 h, PK04 Diversity Set, profiling panel (AID 1172); settings: HepG2 viability, higher = more signal
# [2] = budding yeast growth changes without added modifier – OD600, strain BY4716, 24 h, basal condition, primary screen (AID 1173); settings: S. cerevisiae BY4716 growth, OD600, 24 h; higher = more signal, called active from +8 up or from −8 down
# [3] = viability profiling in MM1S myeloma cells – cell-based, resazurin fluorescence, basal, 24 h, PK04 Diversity Set, profiling panel (AID 1174); settings: higher = more signal, called active from +8 up or from −8 down;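 also: MM1S multiple myeloma cell line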
# [4] = target: Dihydroorotate dehydrogenase (quinone), mitochondrial (Plasmodium falciparum (isolate 3D7)) (UniProt Q08210); assay: inhibition of P. falciparum DHODH – biochemical, C-terminal His tag, absorbance 600 nm, primary screen (AID 1175); settings: PfDHODH enzyme, DCIP absorbance 600 nm; higher = more signal, called active from +8 up or from −8 down;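 also: recombinant parasite enzyme with a five histidine tag at its C terminus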
# [5] = inhibition of PAO1 biofilm formation – strain PAO1, LB-PBS medium, absorbance 600 nm, primary screen (AID 1176); settings: P. aeruginosa PAO1 growth/biofilm, A600, 12 h; higher = more signal
# [6] = growth modulation of vineyard yeast isolate – strain RM11-1a, OD600, basal, 24 h, primary screen (AID 1177);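 also: cultures grown under basal conditions with no added stressor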; settings: S. cerevisiae RM11-1a growth, OD600, 24 h; higher = more signal, called active from +8 up or from −8 down
# [7] = growth of efflux-deficient E. coli DRC39 – strain DRC39, OD650, 24 h, E. coli filamentation inducers, primary screen (AID 1178);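 also: growth measured as culture turbidity by optical density at 650 nm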; settings: E. coli DRC39 acrAB, higher = more signal, called active from +8 up or from −8 down
# [8] = growth of efflux-deficient E. coli DRC39 – strain DRC39, OD650, 48 h, E. coli filamentation inducers, primary screen (AID 1179);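 also: screen aims at cell division blockers that make cells filament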; settings: E. coli DRC39 delta-acrAB growth, higher = more signal, called active from +8 up or from −8 down
# [9] = viability profiling in RPMI8226 myeloma cells – cell-based, resazurin fluorescence, basal, 24 h, PK04 Diversity Set, profiling panel (AID 1180); settings: higher = more signal;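 also: RPMI8826 multiple myeloma cell line at 5000 cells per well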
# [10] = target: E3 ubiquitin-protein ligase XIAP (Homo sapiens) (UniProt P98170); assay: small molecules binding XIAP protein – biophysical, small-molecule microarray, fluorescence 635 nm, primary screen (AID 1181); settings: higher = more signal;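 also: score merges 667 nm emission and signal to noise over triplicate slides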
# [11] = test system: XIP peptide (Xip251-270) binding; assay: XIP fragment 251-270 binding compounds – biochemical, small-molecule microarray, fluorescence 635/667 nm, 0.1 µg/mL protein, primary screen (AID 1182); settings: fluorescent protein binding, 635 nm, higher = more signal, called active from +8 up or from −8 down
# XIP peptide (Xip251-270) = assay: compounds binding XIP fragment 251-270 – biochemical, small-molecule microarray, fluorescence 635/667 nm, 0.5 µg/mL protein, primary screen (AID 1183); settings: fluorescence 635 nm, higher = more signal
# [12] = blood-stage malaria parasite viability loss – strain 3D7, DAPI fluorescence, 100 nL, primary screen (AID 1184);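 also: parasites grown inside human red blood cells in medium with human serum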; settings: P. falciparum 3D7 growth, 3 d, higher = more signal
# [13] = target: Homeobox protein Hox-A13 (Mus musculus) (UniProt Q62424); assay: disruptors of Hoxa13 oligonucleotide interaction – biochemical, fluorescence polarization, labeled oligonucleotide, primary screen (AID 1185); settings: Hoxa13:DNA binding, 15 min, higher = more signal, called active from +8 up or from −8 down
# [14] = blockers of DNA damage checkpoint Chk1 activation – imaging, HeLa, hydroxyurea, phospho-Chk1 antibody, percent positive cells, primary screen (AID 1186); settings: hydroxyurea-induced phospho-Chk1 immunofluorescence imaging, higher = more signal
# [15] = blockers of DNA damage checkpoint Chk1 activation – imaging, HeLa, hydroxyurea, phospho-Chk1 nuclear intensity, primary screen (AID 1187); settings: hydroxyurea-induced phospho-Chk1 immunofluorescence imaging, higher = more signal
# Sequence of Dihydroorotate dehydrogenase (quinone), mitochondrial (Plasmodium falciparum (isolate 3D7)) (Q08210 whole entry, looked up): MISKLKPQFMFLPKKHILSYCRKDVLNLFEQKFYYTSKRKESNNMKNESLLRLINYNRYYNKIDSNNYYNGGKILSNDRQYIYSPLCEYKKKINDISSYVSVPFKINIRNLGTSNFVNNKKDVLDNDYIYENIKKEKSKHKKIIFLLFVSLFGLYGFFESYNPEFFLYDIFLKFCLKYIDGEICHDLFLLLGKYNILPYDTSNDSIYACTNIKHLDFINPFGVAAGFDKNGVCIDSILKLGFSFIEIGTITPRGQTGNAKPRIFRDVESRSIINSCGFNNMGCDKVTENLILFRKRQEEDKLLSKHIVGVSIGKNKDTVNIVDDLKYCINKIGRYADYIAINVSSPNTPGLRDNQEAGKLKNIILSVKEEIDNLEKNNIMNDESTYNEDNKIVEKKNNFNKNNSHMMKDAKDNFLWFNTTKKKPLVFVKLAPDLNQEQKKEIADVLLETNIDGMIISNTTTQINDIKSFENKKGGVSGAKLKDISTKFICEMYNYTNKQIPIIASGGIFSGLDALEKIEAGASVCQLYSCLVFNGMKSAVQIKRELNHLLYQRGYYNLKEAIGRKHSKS
# Sequence of E3 ubiquitin-protein ligase XIAP (Homo sapiens) (P98170 whole entry, looked up, the tested form may be a part): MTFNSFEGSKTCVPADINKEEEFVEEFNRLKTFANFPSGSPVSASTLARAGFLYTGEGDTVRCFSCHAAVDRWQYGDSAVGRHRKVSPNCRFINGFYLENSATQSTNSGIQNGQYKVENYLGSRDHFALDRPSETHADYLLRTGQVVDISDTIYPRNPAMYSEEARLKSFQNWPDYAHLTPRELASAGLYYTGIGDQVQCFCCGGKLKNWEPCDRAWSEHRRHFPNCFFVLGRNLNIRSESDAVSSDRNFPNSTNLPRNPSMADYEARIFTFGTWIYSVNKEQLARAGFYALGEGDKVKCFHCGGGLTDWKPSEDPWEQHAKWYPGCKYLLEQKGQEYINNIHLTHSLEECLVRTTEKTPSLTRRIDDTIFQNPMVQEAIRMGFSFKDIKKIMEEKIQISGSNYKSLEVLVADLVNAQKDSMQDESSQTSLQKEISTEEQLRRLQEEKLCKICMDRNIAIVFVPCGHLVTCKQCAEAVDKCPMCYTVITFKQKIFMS
# Sequence of Homeobox protein Hox-A13 (Mus musculus) (Q62424 whole entry, looked up): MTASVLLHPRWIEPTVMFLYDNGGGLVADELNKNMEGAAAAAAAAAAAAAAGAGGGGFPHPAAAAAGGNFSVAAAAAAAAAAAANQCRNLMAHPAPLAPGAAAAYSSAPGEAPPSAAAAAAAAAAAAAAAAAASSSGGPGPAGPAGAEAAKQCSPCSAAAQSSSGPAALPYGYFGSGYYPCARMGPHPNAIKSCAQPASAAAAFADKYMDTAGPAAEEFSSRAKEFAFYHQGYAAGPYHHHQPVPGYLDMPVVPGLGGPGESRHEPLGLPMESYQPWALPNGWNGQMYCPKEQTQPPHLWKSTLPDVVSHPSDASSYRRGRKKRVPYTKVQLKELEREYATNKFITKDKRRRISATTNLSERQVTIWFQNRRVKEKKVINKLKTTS
Compound,z-score [1],z-score [2],z-score [3],composite z-score [4],z-score [5],z-score [6],z-score [7],z-score [8],z-score [9],composite z-score [10],composite z-score [11],composite z-score (XIP peptide (Xip251-270)),z-score [12],z-score [13],z-score [14],z-score [15]
O=C1c2ccccc2[C@@]2(Cc3ccccc3N(C3CC3)C2=O)[C@H](c2ccc(CO)cc2)N1C1CCCCC1,-0.319,0.979 (inactive),-0.36 (inactive),-4.68 (inactive),0.264 (inactive),1.24 (inactive),0.609 (inactive),0.106 (inactive),-0.546,0.242,-0.241 (inactive),-0.76,-0.323,-2.14 (inactive),0.353 (inactive),0.349 (inactive)
C[N+](C)(C)CCCC[C@@H]1NC(=O)[C@@H]2C[C@H](C(=O)O)[C@H](c3ccc(O)cc3)N2C1=O,-1.16,0.824 (inactive),0.18 (inactive),-11.6 (active),0.103 (inactive),0.0252 (inactive),0.233 (inactive),0.596 (inactive),-0.339,-0.199,2.65 (inactive),0.124,-0.195,-1.93 (inactive),0.115 (inactive),0.274 (inactive)
C[C@]12C(=O)N(CCCCCCO)[C@@H]3C(=O)N(c4ccc(Cl)cc4)CC=CC31O[C@@H]1/C=C\CCCOC(=O)C12 (some centres undefined),-0.578,-1.3 (inactive),0.423 (inactive),-0.699 (inactive),-0.0558 (inactive),-1.29 (inactive),-0.0299 (inactive),0.692 (inactive),1.05,-0.235,-0.295 (inactive),-0.0821,-0.692,-4.68 (inactive),-0.659 (inactive),0.264 (inactive)
O=C1C2C=CC(C(O)c3cc(C(F)(F)F)cc(C(F)(F)F)c3)N(Nc3ccc([N+](=O)[O-])cc3)C2C(=O)N1c1ccccc1 (centres undefined),-0.566,0.55 (inactive),-0.683 (inactive),0.665 (inactive),1.07 (inactive),0.565 (inactive),-2.26 (inactive),-1.25 (inactive),-2.18,0.29,0.131 (inactive),0.802,-0.945,-3.06 (inactive),-0.198 (inactive),-0.331 (inactive)
COC(=O)[C@@]1(Cc2ccc(OC)cc2)[C@H]2c3cc(C(=O)N4CCCC4)n(CCc4cc5ccccc5[nH]4)c3C[C@H]2CN1C(=O)c1ccccc1,-0.406,1.3 (inactive),-1.24 (inactive),0.203 (inactive),0.756 (inactive),1.03 (inactive),0.009 (inactive),-0.655 (inactive),-0.818,-0.0685,1.64 (inactive),0.685,-1.66,-1.91 (inactive),-0.203 (inactive),-0.0973 (inactive)
COc1ccc([Si](C)(C)[C@H]2[C@H](CCn3cc([C@H](O)c4ccccc4)nn3)O[C@@]3(C(=O)N(Cc4ccc(N5CCOC5=O)cc4)c4ccccc43)[C@@H]2C)cc1,-0.27,0.574 (inactive),-0.412 (inactive),0.624 (inactive),1.04 (inactive),2.18 (inactive),0.205 (inactive),0.139 (inactive),0.129,-0.171,-0.47 (inactive),0.103,-2.29,-2.28 (inactive),-0.138 (inactive),-0.0848 (inactive)
CCOC(=O)C1=CC[C@@H](c2ccccc2)N(S(=O)(=O)c2ccc(C)cc2)C1,-0.842,1.39 (inactive),-1.31 (inactive),0.806 (inactive),0.465 (inactive),1.82 (inactive),-0.866 (inactive),-0.869 (inactive),-2.53,0.0975,-0.4 (inactive),-0.654,-0.557,-2.76 (inactive),0.107 (inactive),-0.749 (inactive)
O=C1C[C@]2(c3ccc([N+](=O)[O-])cc3)C(=O)N(Cc3ccccc3)c3cc(CO)ccc3[C@H]2N1CC12CC3CC(CC(C3)C1)C2,-0.566,-0.0685 (inactive),-0.434 (inactive),-3.36 (inactive),0.848 (inactive),-0.268 (inactive),-0.22 (inactive),0.0276 (inactive),-0.717,-0.133,0.0547 (inactive),-1.46,-0.734,-1.07 (inactive),0.0585 (inactive),-0.785 (inactive)
COCCOC(=O)N1C(=O)[C@@]2(c3cc(C#Cc4ccc(OC)cc4)ccc31)[C@H](C(=O)N1CCN(c3ncccn3)CC1)[C@H]1C(=O)O[C@H](c3ccccc3)[C@H](c3ccccc3)N1[C@@H]2c1ccccc1OCCO,0.205,2.91 (inactive),-0.353 (inactive),0.27 (inactive),3.8 (inactive),4.28 (inactive),-0.269 (inactive),0.188 (inactive),0.35,-0.0928,-0.148 (inactive),0.561,-1.51,-0.114 (inactive),-0.019 (inactive),-0.0377 (inactive)
COc1ccc(CCNC(=O)[C@@]2(Sc3ccc(C)cc3)CC(=O)N(Cc3cc(C(F)(F)F)cc(C(F)(F)F)c3)[C@@H]2c2ccc(CO)cc2I)cc1,0.872,-3.6 (inactive),-2.46 (inactive),-0.988 (inactive),0.723 (inactive),-1.33 (inactive),0.232 (inactive),0.214 (inactive),-1.61,-0.291,0.439 (inactive),0.858,0.725,-2.57 (inactive),0.261 (inactive),0.688 (inactive)
CC(C)C(=C=CC[C@@H](O)c1ccccc1OCCO)C[C@@H](O)COCc1ccccc1,0.669,-15.5 (active),0.304 (inactive),-5.41 (inactive),0.354 (inactive),-4.06 (inactive),2.28 (inactive),1.51 (inactive),0.424,0.109,0.493 (inactive),0.401,-1.47,-4.7 (inactive),-0.476 (inactive),1.12 (inactive)
COc1ccc(C(O)C2C=CC3C(=O)N(Cc4ccccc4)C(=O)C3N2n2cnnc2)c2ccccc12 (centres undefined),-1.05,0.373 (inactive),-1.47 (inactive),-0.609 (inactive),-0.722 (inactive),-0.975 (inactive),-0.597 (inactive),-0.706 (inactive),-1.06,0.176,1.09 (inactive),0.537,-1.05,-1.49 (inactive),-0.525 (inactive),-0.966 (inactive)
COC(=O)[C@@]1(Cc2ccccc2)[C@H]2c3cc(C(=O)N4CCCC4)n(Cc4cc(F)cc5c4OCOC5)c3C[C@H]2CN1C(=O)c1ccccc1,-0.0185,0.978 (inactive),-0.523 (inactive),-0.354 (inactive),0.122 (inactive),-0.0989 (inactive),-0.599 (inactive),-0.37 (inactive),-0.312,0.392,0.766 (inactive),0.828,-1.65,-5.42 (inactive),0.189 (inactive),0.435 (inactive)
CN(C)CCCNC(=O)[C@@H]1c2ccccc2C(=O)N(CC23CC4CC(CC(C4)C2)C3)[C@H]1c1ccc(CO)cc1,-0.701,-3.33 (inactive),-0.809 (inactive),-0.184 (inactive),0.0435 (inactive),0.28 (inactive),0.309 (inactive),0.401 (inactive),-0.692,0.0973,1.18 (inactive),0.824,-2.18,3.41 (inactive),0.595 (inactive),1.05 (inactive)
C=C[C@H](COC(C)=O)NS(=O)(=O)c1ccc(Br)cc1,0.266,-1.05 (inactive),-0.05 (inactive),-1.08 (inactive),-0.18 (inactive),0.579 (inactive),0.165 (inactive),-0.0304 (inactive),-0.675,-0.0627,-0.111 (inactive),0.238,0.463,-0.189 (inactive),-0.655 (inactive),-0.782 (inactive)
COc1ccc(NN2C(C(O)c3ccco3)C=CC3C(=O)N(C4CCCCC4)C(=O)C32)cc1 (centres undefined),0.502,-1.11 (inactive),-1.59 (inactive),0.181 (inactive),0.546 (inactive),-0.0552 (inactive),-0.624 (inactive),-0.109 (inactive),-1.55,0.065,0.902 (inactive),0.68,-0.244,-3.76 (inactive),-0.266 (inactive),-0.504 (inactive)
CCOC(=O)C[C@H]1[C@H](OC(=O)Cc2ccc3c(c2)OCO3)[C@@H](NC(=O)C2CCCCC2)c2cc(OCCCO)ccc2N1C(=O)c1ccc2ccccc2n1,0.306,-1.65 (inactive),0.773 (inactive),-3.08 (inactive),-1.93 (inactive),0.133 (inactive),0.777 (inactive),0.259 (inactive),-0.338,0.302,1.35 (inactive),0.639,-2.04,-3.76 (inactive),0.404 (inactive),-0.0148 (inactive)
CN(C)C(=O)[C@@]1(Cc2ccccc2N=[N+]=[N-])COC(c2ccc(OCCCO)cc2)=N1,1.44,-4.24 (inactive),-0.0135 (inactive),0.369 (inactive),-0.497 (inactive),0.481 (inactive),0.632 (inactive),1.42 (inactive),0.816,0.194,0.472 (inactive),0.605,-1.8,-5.84 (inactive),-0.408 (inactive),-0.362 (inactive)
C=C(C(=O)CC[C@H](OC(C)=O)c1cccc(OCCO)c1)C(C)C,-1.23,-0.105 (inactive),-0.748 (inactive),-0.781 (inactive),-0.411 (inactive),0.0297 (inactive),-1.04 (inactive),-0.86 (inactive),-0.559,0.0454,-0.252 (inactive),0.565,-1.96,-4.74 (inactive),0.885 (inactive),0.41 (inactive)
